Reference: the supplement of paper PMC8285479
Values joined by “and” are separate entries in the source; they are usually repeats but may differ in a detail not shown here. Equal values may be shown once. ± gives the standard deviation of the averaged measurements. The full ranking holds about 1,900 compounds; the median of “normalised cell viability (NPI; 0 = phenylarsine oxide control, 1 = DMSO control)” is about 1, and the lowest 2% start at about 0.039. Shown is part of a subset that was picked to be rich in the lowest values.

Test system: NCI-H1944
Test: normalised cell viability (NPI; 0 = phenylarsine oxide control, 1 = DMSO control) (fraction of DMSO control); NCI-H1944 is a non-small cell lung cancer line; higher = more viable cells (less compound toxicity)
Conditions: 6 days
[1] = glucocorticoid arm: hydrocortisone 2.75 uM co-treatment, compound 1 µM
[2] = glucocorticoid arm: hydrocortisone 2.75 uM co-treatment, compound 5 µM
[3] = glucocorticoid arm: hydrocortisone 2.75 uM pre-treated 2 days and continued, compound 1 µM
[4] = glucocorticoid arm: hydrocortisone 2.75 uM pre-treated 2 days and continued, compound 5 µM
[5] = glucocorticoid arm: vehicle, compound 1 µM
[6] = glucocorticoid arm: vehicle, compound 5 µM
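Further: CTB read-out in 384-well plates, triplicate wells, NPI normalised per plate against 1 µM phenylarsine oxide (0) and 0.1% DMSO (1) controls.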

C=CS(=O)(=O)NC1CCN(C(=O)CNc2cc(I)c(Cl)cc2OC)CC1 [K-Ras(G12C) inhibitor 9]
normalised cell viability [1]: 1.03 ± 0.01
normalised cell viability [2]: 1.07 ± 0.029
normalised cell viability [3]: 1.04
normalised cell viability [4]: 1.04 ± 0.025
normalised cell viability [5]: 0.993 ± 0.0036
normalised cell viability [6]: 0.996 ± 0.014

C[N+](C)(C)CC=O [Betaine aldehyde chloride]
normalised cell viability [1]: 0.9877 ± 0.0021
normalised cell viability [2]: 0.993 ± 0.012
normalised cell viability [3]: 0.9913 ± 0.0081
normalised cell viability [4]: 0.993 ± 0.0085
normalised cell viability [5]: 0.9647 ± 0.0015
normalised cell viability [6]: 0.9803 ± 0.0015

NC[C@@H](O)c1ccc(O)c(O)c1 [L(-)-Norepinephrine bitartrate]
normalised cell viability [1]: 1 ± 0.018
normalised cell viability [2]: 0.971 ± 0.011
normalised cell viability [3]: 1 ± 0.021
normalised cell viability [4]: 0.968 ± 0.0085
normalised cell viability [5]: 0.98 ± 0.017
normalised cell viability [6]: 0.9767 ± 0.0011

Nc1nc2c(nc(Br)n2C2OC3COP(=O)(O)O[C@@H]3C2O)c(=O)[nH]1 (some centres undefined) [8-Bromo-cGMP sodium]
normalised cell viability [1]: 1.023 ± 0.0058
normalised cell viability [2]: 1.02
normalised cell viability [3]: 1.02 ± 0.01
normalised cell viability [4]: 1 ± 0.028
normalised cell viability [5]: 1.01 ± 0.011
normalised cell viability [6]: 1.01 ± 0.015

CCc1ccc(OCc2ccccc2C(=O)Nc2ccc3nc(C)cc(N)c3c2)cc1
normalised cell viability [1]: 1.04 ± 0.011
normalised cell viability [2]: 0.00134 ± 0.00041
normalised cell viability [3]: 1.05 ± 0.017
normalised cell viability [4]: 0.00123 ± 0.00019
normalised cell viability [5]: 1.023 ± 0.0058
normalised cell viability [6]: 0.00113 ± 0.0006

CCN(CC)CCCC(C)Nc1nc(C)cc(Nc2ccc3nc(C)cc(N)c3c2)n1 (centres undefined)
normalised cell viability [1]: 0.845 ± 0.0082
normalised cell viability [2]: 0.444 ± 0.019
normalised cell viability [3]: 0.888 ± 0.01
normalised cell viability [4]: 0.688 ± 0.036
normalised cell viability [5]: 1 ± 0.013
normalised cell viability [6]: 0.119 ± 0.0062

Cc1cc([C@@H](C)Nc2ccccc2C(=O)O)c2nc(N3CCOCC3)cc(=O)n2c1
normalised cell viability [1]: 0.878 ± 0.043
normalised cell viability [2]: 0.764 ± 0.062
normalised cell viability [3]: 0.879 ± 0.023
normalised cell viability [4]: 0.791 ± 0.03
normalised cell viability [5]: 0.9667 ± 0.0091
normalised cell viability [6]: 0.899 ± 0.035

CCCC(CCC)C(=O)NO [Valproic acid hydroxamate]
normalised cell viability [1]: 1 ± 0.022
normalised cell viability [2]: 1.01 ± 0.022
normalised cell viability [3]: 1.01 ± 0.016
normalised cell viability [4]: 1.02 ± 0.016
normalised cell viability [5]: 0.9982 ± 0.0077
normalised cell viability [6]: 0.9988 ± 0.0092

NC1CCN(O)C1=O (racemic)
normalised cell viability [1]: 0.983 ± 0.011
normalised cell viability [2]: 0.999 ± 0.011
normalised cell viability [3]: 0.9857 ± 0.0051
normalised cell viability [4]: 0.984 ± 0.023
normalised cell viability [5]: 0.985 ± 0.013
normalised cell viability [6]: 0.98733 ± 0.00058

CC(C)C[C@H](NC(=O)CNC(=O)c1cc(Cl)ccc1Cl)B1OC(=O)CC(CC(=O)O)(C(=O)O)O1 (some centres undefined)
normalised cell viability [1]: 0.98 ± 0.014
normalised cell viability [2]: 0.835 ± 0.018
normalised cell viability [3]: 1.047 ± 0.0058
normalised cell viability [4]: 1.04 ± 0.015
normalised cell viability [5]: 0.263 ± 0.024
normalised cell viability [6]: 0.0378 ± 0.0053

CC(C)C[C@H](NC(=O)CNC(=O)c1cc(Cl)ccc1Cl)B(O)O
normalised cell viability [1]: 0.978 ± 0.0095
normalised cell viability [2]: 0.886 ± 0.03
normalised cell viability [3]: 1.04 ± 0.01
normalised cell viability [4]: 1.04 ± 0.011
normalised cell viability [5]: 0.311 ± 0.032
normalised cell viability [6]: 0.0506 ± 0.0038

CCCCCCCCCCCCCCCCCCNC(=O)OCC(COP(=O)([O-])OCC[n+]1ccsc1)OC (centres undefined)
normalised cell viability [1]: 0.9967 ± 0.0035
normalised cell viability [2]: 1.02 ± 0.011
normalised cell viability [3]: 1.02 ± 0.024
normalised cell viability [4]: 1.01 ± 0.015
normalised cell viability [5]: 0.997 ± 0.0017
normalised cell viability [6]: 0.82 ± 0.33

COc1ccc(CCNC[C@@H](O)c2ccc(O)cc2)cc1OC [R(-)-Denopamine]
normalised cell viability [1]: 1.01 ± 0.01
normalised cell viability [2]: 1.017 ± 0.0058
normalised cell viability [3]: 1.02 ± 0.017
normalised cell viability [4]: 1.013 ± 0.0058
normalised cell viability [5]: 1.01
normalised cell viability [6]: 1.01 ± 0.014

c1cncc(CN2CCC(n3ncc4c(N5CCOCC5)nc(-c5ccc6[nH]ccc6c5)nc43)CC2)c1
normalised cell viability [1]: 0.773 ± 0.022
normalised cell viability [2]: 0.532 ± 0.036
normalised cell viability [3]: 0.743 ± 0.027
normalised cell viability [4]: 0.615 ± 0.036
normalised cell viability [5]: 0.542 ± 0.035
normalised cell viability [6]: 0.24 ± 0.0038

Cc1nc(Nc2n[nH]c3c2CN(C(=O)N[C@H](CN(C)C)c2ccccc2)C3(C)C)c2sccc2n1
normalised cell viability [1]: 0.832 ± 0.033
normalised cell viability [2]: 0.29 ± 0.072
normalised cell viability [3]: 1.05 ± 0.015
normalised cell viability [4]: 0.763 ± 0.02
normalised cell viability [5]: 0.12 ± 0.011
normalised cell viability [6]: 0.0302 ± 0.0031

CC(C)CC(=O)Nc1n[nH]c2c1CN(C(=O)C1CCN(C)CC1)C2(C)C
normalised cell viability [1]: 0.8357 ± 0.0074
normalised cell viability [2]: 0.369 ± 0.0055
normalised cell viability [3]: 0.968 ± 0.0056
normalised cell viability [4]: 0.962 ± 0.036
normalised cell viability [5]: 0.365 ± 0.023
normalised cell viability [6]: 0.0459 ± 0.004

N=C1Sc2ccccc2C2=NCCCN12
normalised cell viability [1]: 1.017 ± 0.0058
normalised cell viability [2]: 1.01 ± 0.031
normalised cell viability [3]: 1.02 ± 0.011
normalised cell viability [4]: 0.86 ± 0.28
normalised cell viability [5]: 1.002 ± 0.0068
normalised cell viability [6]: 1.02 ± 0.015

Cc1nc(N=Nc2ccc(C(=O)O)cc2)c(COP(=O)(O)O)c(C=O)c1O
normalised cell viability [1]: 0.999 ± 0.0017
normalised cell viability [2]: 0.998 ± 0.02
normalised cell viability [3]: 1.01 ± 0.01
normalised cell viability [4]: 1.005 ± 0.0087
normalised cell viability [5]: 0.9937 ± 0.0085
normalised cell viability [6]: 1 ± 0.016

CN(C)CCCCSC(=N)N
normalised cell viability [1]: 1.001 ± 0.0081
normalised cell viability [2]: 1.01 ± 0.011
normalised cell viability [3]: 1.02 ± 0.026
normalised cell viability [4]: 1.02 ± 0.011
normalised cell viability [5]: 0.9953 ± 0.0064
normalised cell viability [6]: 0.9883 ± 0.005

O=C(CCCCCCNC(=O)c1cnc(N(c2ccccc2)c2ccccc2)nc1)NO [Rocilinostat (ACY-1215)]
normalised cell viability [1]: 0.9393 ± 0.0064
normalised cell viability [2]: 0.966 ± 0.011
normalised cell viability [3]: 0.944 ± 0.015
normalised cell viability [4]: 0.945 ± 0.018
normalised cell viability [5]: 0.9923 ± 0.0021
normalised cell viability [6]: 0.918 ± 0.0096

O=C(CCCCCCC(=O)NO)NO [Suberoyl bis-hydroxamic acid]
normalised cell viability [1]: 0.958 ± 0.024
normalised cell viability [2]: 0.833 ± 0.053
normalised cell viability [3]: 0.968 ± 0.021
normalised cell viability [4]: 0.868 ± 0.04
normalised cell viability [5]: 1.005 ± 0.0057
normalised cell viability [6]: 0.9962 ± 0.0093

O=C(CCCCCCNC(=O)c1cnc(N(c2ccccc2)c2ccccc2)nc1)NO
normalised cell viability [1]: 0.9803 ± 0.0098
normalised cell viability [2]: 0.922 ± 0.018
normalised cell viability [3]: 0.996 ± 0.021
normalised cell viability [4]: 0.9343 ± 0.0021
normalised cell viability [5]: 1.01 ± 0.01
normalised cell viability [6]: 0.9873 ± 0.0071

NC(=S)c1ccc[n+]([C@@H]2O[C@@H](COP(=O)([O-])OP(=O)(O)OC[C@H]3O[C@@H](n4cnc5c(N)ncnc54)C(OP(=O)(O)O)[C@H]3O)C(O)C2O)c1 (some centres undefined) [Thio-NADP sodium]
normalised cell viability [1]: 1.013 ± 0.0058
normalised cell viability [2]: 1.01 ± 0.026
normalised cell viability [3]: 1.03 ± 0.021
normalised cell viability [4]: 0.998 ± 0.013
normalised cell viability [5]: 1.013 ± 0.0058
normalised cell viability [6]: 1.013 ± 0.0058

CC(C)c1cc(-c2ccc(F)c3ccccc23)nc(N)n1
normalised cell viability [1]: 0.9813 ± 0.0081
normalised cell viability [2]: 0.9787 ± 0.005
normalised cell viability [3]: 0.991 ± 0.018
normalised cell viability [4]: 0.993 ± 0.013
normalised cell viability [5]: 0.984 ± 0.025
normalised cell viability [6]: 1.001 ± 0.0079

COc1ccc(Cl)cc1NC(=O)Nc1cc(C)nc2ccccc12
normalised cell viability [1]: 1.01 and 1.02
normalised cell viability [5]: 1 and 1.01

Cc1cc(Nc2ccc(NC(=O)c3ccc(Nc4ccnc5ccccc45)cc3)cc2)nc(N)n1
normalised cell viability [1]: 0.99 ± 0.017
normalised cell viability [2]: -0.000696 ± 0.0048
normalised cell viability [3]: 0.9783 ± 0.0035
normalised cell viability [4]: 0.492 ± 0.5
normalised cell viability [5]: 1.006 ± 0.0075
normalised cell viability [6]: 0.000819 ± 0.0006

CNCc1ccc(C)c(NC(=O)c2ccc(Nc3nc(-c4ccccc4)c4ccccc4n3)cc2)c1
normalised cell viability [1]: 0.965 ± 0.017
normalised cell viability [2]: 0.939 ± 0.017
normalised cell viability [3]: 0.9953 ± 0.0021
normalised cell viability [4]: 0.959 ± 0.015
normalised cell viability [5]: 0.991 ± 0.0027
normalised cell viability [6]: 0.988 ± 0.011

O=C(O)C=C1CCCc2ccccc2C1O (centres undefined)
normalised cell viability [1]: 0.987 ± 0.012
normalised cell viability [2]: 0.948 ± 0.026
normalised cell viability [3]: 0.987 ± 0.02
normalised cell viability [4]: 0.994 ± 0.044
normalised cell viability [5]: 0.983 ± 0.0069
normalised cell viability [6]: 0.987 ± 0.01
